Bioassay records: PubChem, National Center for Advancing Translational Sciences (NCATS)
Gal4-VP16 FLuc: inhibits Gal4-VP16 luciferase reporter, ROR gamma counter-screen | 3.5% of 310,000 active | Potency, µM (titrated, usually from 53.6 µM), for inactives: at the highest dose activity, negative = inhibition, hits mostly inhibitors | Drosophila S2 Gal4-VP16 UAS-luciferase, luminescence, 20 h;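 further: Gal4-VP16 expression switched on by copper sulfate through the metallothionein promoter; nearly all actives have a fitted effect of over 50% in size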
RORgamma inh: ROR gamma (mouse) transcription inhibition. P51450. Drosophila S2 Gal4-RORgamma UAS-luciferase reporter, 20 h. Potency, µM (series often up to 53.6 µM), without a hit: top-dose activity change, negative = inhibition, most hits filed as inhibitors. 5.4% of 310,000 active; further: nearly all actives have a fitted effect of over 60% in size
Target sequence (P51450 whole entry, looked up, the tested form may be a part): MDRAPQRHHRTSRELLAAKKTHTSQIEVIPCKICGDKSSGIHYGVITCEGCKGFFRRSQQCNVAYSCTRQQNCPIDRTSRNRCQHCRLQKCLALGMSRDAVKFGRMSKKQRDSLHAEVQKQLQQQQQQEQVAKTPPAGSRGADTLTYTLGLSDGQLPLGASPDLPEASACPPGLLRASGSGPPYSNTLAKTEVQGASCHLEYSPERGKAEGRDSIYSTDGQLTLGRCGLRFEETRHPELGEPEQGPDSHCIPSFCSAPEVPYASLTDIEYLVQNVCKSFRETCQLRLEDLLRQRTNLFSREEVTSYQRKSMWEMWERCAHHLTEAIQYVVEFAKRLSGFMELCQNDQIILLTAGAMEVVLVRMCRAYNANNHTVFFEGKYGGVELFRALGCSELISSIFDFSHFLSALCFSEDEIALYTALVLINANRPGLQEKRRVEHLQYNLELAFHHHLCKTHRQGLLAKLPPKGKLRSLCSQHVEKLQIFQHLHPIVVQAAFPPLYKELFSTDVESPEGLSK
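Stable Schneider cell line, Gal4 DNA-binding domain fused to ROR gamma, UAS-luciferase. Cmpd 1 hr RT → CuSO4 700 uM final → 20 hr RT → luciferase reagent 10 min → luminescence.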
ALOX12 inh: blocks human arachidonate 12S-lipoxygenase; purified 12hLO, xylenol orange hydroperoxide absorbance; 1.1% of 580,000 active; Potency, µM (top dose mostly 108 µM), inactives show at the highest dose activity change, negative = inhibition, most hits filed as inhibitors; P18054; AID 1671190
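Purified human 12hLO at 150 nM in 25 mM Hepes, 0.01% Triton X-100, pH 7.0, preincubated 15 min at room temperature with compound. Reaction started with 40 uM arachidonic acid, 30 min at room temperature. Hydroperoxide measured by Fe-xylenol orange, 573/405 nm absorbance ratio.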
DT40 TDP1 CPT: DT40-hTDP1 cell growth loss with CPT. Potency, µM (series often up to 46.2 µM), without a hit: at the top dose activity change, negative = growth inhibition, usual class: inhibitors. AID 686979. 12% of 420,000 active. chicken DT40 Tdp1-/-;hTDP1 cells + 20 nM CPT, ATP luminescence, 48 h; further: nearly all actives have a fitted effect of over 55% in size
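Cell growth measured by CellTiter-Glo luminescence after a minimum 48 h, 37 C compound exposure with 20 nM CPT in Tdp1-knockout DT40 cells stably expressing hTDP1, seeded 400/well; qHTS titration format.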
DT40 TDP1 no CPT: qHTS for Inhibitors of human tyrosyl-DNA phosphodiesterase 1 (TDP1): qHTS in cells in absence of CPT. DT40 Tdp1-/- hTDP1 cells, no CPT, ATP luminescence, 48 h. Potency, µM (series often up to 46.2 µM), inactives show top-dose activity change, negative = growth inhibition, hits mostly inhibitors. 15% of 420,000 active. AID 686978, 2013; further: nearly all actives have a fitted effect of over 55% in size
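Readout: luminescence from CellTiter-Glo after 30 min in the dark at RT. Cells: DT40 Tdp1-/- with stable hTDP1, 400/well. Exposure: compounds alone, ≥48 hr, 37 °C.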
ELG1 DNA repair: ELG1-dependent DNA repair inhibition | AID 504467 | Potency, µM (titrated, usually from 46.1 µM), without a hit: at the highest dose activity change, negative = inhibition, hits mostly inhibitors | 2.3% of 330,000 active | HEK293T ELG1-luciferase reporter, luminescence, 16 h; DNA damage induced by 5-fluorouridine; further: nearly all actives have a fitted effect of over 55% in size
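HEK293T cells expressing luciferase-tagged ELG1 (2,000/well) received 5-Fluorouridine plus compound or DMSO for 16 hr at 37 °C. Luciferase was read by ONE-Glo luminescence after 30 min at room temperature.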
The depositor's hits bear a star; [ ] = another dose, or the depositor's remark. An excerpt weighted towards active compounds, which were near 15% of everything screened. The call rests on the fitted dose curve; in most records, active means well fitted curve in the direction sought with a large enough effect; inconclusive means small, poorly fitted or top-dose-only effect, or another doubt; inactive means no such curve, though single readings can be large; an effect the other way counts as inactive or inconclusive. On the % scale 0 is the no-effect control and ±100 the full control effect; potency means the concentration at half of the fitted maximal effect.

What do the screens show for `Cn1cc(-c2ccccc2OC(F)(F)F)c2nc(CN3CCNC(=O)C3)cn2c1=O`?
ALOX12 inh: -10%[176 µM]

What do the screens show for `Nc1ccc(-c2cn[nH]c2)cc1`?
ALOX12 inh: -5%

How did COc1cc(C(=O)Nc2nc(-c3ccc(C)cc3)cs2)ccc1OCC(=O)N1CCOCC1 do in these assays?
Gal4-VP16 FLuc: -21%; RORgamma inh: inconclusive; ALOX12 inh: -7%; DT40 TDP1 CPT: 23µM*; DT40 TDP1 no CPT: 21µM*; ELG1 DNA repair: 21µM*

Results for Cn1c(SCc2cccc([N+](=O)[O-])c2)nc2ccccc2c1=O ?
ALOX12 inh: 1%; DT40 TDP1 CPT: 16µM*; DT40 TDP1 no CPT: 12µM*; ELG1 DNA repair: inconclusive

What do the screens show for `Cc1c(CCOC(=O)CC23CC4CC(CC(C4)C2)C3)sc[n+]1Cc1ccccc1`?
Gal4-VP16 FLuc: -14%; RORgamma inh: 35%; ALOX12 inh: -20%; DT40 TDP1 CPT: 2.1µM*; DT40 TDP1 no CPT: 1.8µM*; ELG1 DNA repair: 9%

Results for C[C@@H](CSc1ccccc1)CN1CC[C@H](C(C)(C)C)CCC1=O ?
Gal4-VP16 FLuc: -9%; RORgamma inh: -2%; ALOX12 inh: -25%; DT40 TDP1 CPT: inconclusive; DT40 TDP1 no CPT: 18µM*; ELG1 DNA repair: 26%

What do the screens show for `COc1cc2ccccc2cc1C(=O)Nc1nccs1`?
Gal4-VP16 FLuc: inconclusive; RORgamma inh: inconclusive; ALOX12 inh: -25%; DT40 TDP1 CPT: 15µM*; DT40 TDP1 no CPT: inconclusive; ELG1 DNA repair: inconclusive

How did O=C1/C(=C/c2ccc(Cl)c(Cl)c2)Cc2ccccc21 do in these assays?
ALOX12 inh: 39%

How did C(=N\n1c2ccccc2c2ccccc21)/c1ccccc1 do in these assays?
Gal4-VP16 FLuc: 6%; RORgamma inh: 7%; ALOX12 inh: 32%; DT40 TDP1 CPT: inconclusive; DT40 TDP1 no CPT: inconclusive; ELG1 DNA repair: 5%

Results for COc1cc(OC)cc(-c2nnc(SCc3c(F)cccc3Cl)o2)c1 ?
Gal4-VP16 FLuc: inconclusive; RORgamma inh: 41%; ALOX12 inh: 19%; DT40 TDP1 CPT: inconclusive; DT40 TDP1 no CPT: 23µM*; ELG1 DNA repair: inconclusive

How did CCc1ccccc1Nc1sc(C(=O)c2cccc(OC)c2)c(N)c1S(=O)(=O)c1ccccc1 do in these assays?
ALOX12 inh: -7%; DT40 TDP1 CPT: inconclusive; DT40 TDP1 no CPT: inconclusive

What do the screens show for `Cc1cccc(NC(=S)N/N=C/c2c[nH]c3ccccc23)c1`?
Gal4-VP16 FLuc: 5.6µM*; RORgamma inh: 2.5µM*; ALOX12 inh: inconclusive; DT40 TDP1 CPT: 2.6µM*; DT40 TDP1 no CPT: 2.6µM*; ELG1 DNA repair: 2%

How did COC(=O)c1ccc(C#CC(NP(=O)(c2ccccc2)c2ccccc2)c2ccccc2)cc1 (stereo not given) do in these assays?
Gal4-VP16 FLuc: -11%; RORgamma inh: inconclusive

What do the screens show for `CCOc1ccc(-c2nc(C#N)c(NCc3ccc4c(c3)OCO4)o2)cc1`?
Gal4-VP16 FLuc: -10%; RORgamma inh: -14%; ALOX12 inh: 0%[57.4 µM]; DT40 TDP1 CPT: inconclusive; DT40 TDP1 no CPT: 15µM*; ELG1 DNA repair: inconclusive

What do the screens show for `Cc1cccn2c(=O)c3cc(C(=O)N(Cc4ccccc4)C(C)C)sc3nc12`?
ALOX12 inh: -7%; DT40 TDP1 CPT: 16µM*; DT40 TDP1 no CPT: 21µM*
